Measurements from the OligoGym collection.

Columns and labels:
Assay in all cases: pooled miR-30 sensor sort-seq; sequence = guide strand
Conditions in all cases: shRNA
[1] = biological target: COBRA1
[2] = biological target: CNPPD1
[3] = biological target: COG2
[4] = biological target: CNTD1
[5] = biological target: COL4A3BP
[6] = biological target: COPS7A
[7] = biological target: CRTAM
[8] = biological target: CRYGS
[9] = biological target: CSE1L
[10] = biological target: CSGALNACT1
[11] = biological target: CSH1
[12] = biological target: CTCFL
[13] = biological target: CTBP2
[14] = biological target: CT47A1
Further: reference of the scale not given here.

## TTCTCTGTCTGGAACTGCTCGA
[1]
  sensor-assay potency score (higher = more potent): -0.254

## TCTGTGTAGGTGTACCAGCCTC
[2]
  sensor-assay potency score (higher = more potent): -1.36

## ATGAGCTACGTATTTCTTCTGG
[2]
  sensor-assay potency score (higher = more potent): -0.315

## TTTAATACATCTGACACGGTTT
[3]
  sensor-assay potency score (higher = more potent): -0.235

## TAAGAGAACTCAGCAATGCTTG
[4]
  sensor-assay potency score (higher = more potent): -0.451

## TGACACTCGCTCCAGCAGCTTG
[1]
  sensor-assay potency score (higher = more potent): -1.51

## TTTAGTGTGTAGATAGCCTAGA
[4]
  sensor-assay potency score (higher = more potent): 0.238

## TGAAAAGGGAACATTGCTGAGG
[2]
  sensor-assay potency score (higher = more potent): -0.362

## TTGTAGGAAAGTCATCTTCATC
[5]
  sensor-assay potency score (higher = more potent): -1.71

## TAGTGTGACAGGATTCTAGGAT
[6]
  sensor-assay potency score (higher = more potent): 0.596

## TAGCTGCTCACACTGACCCTGA
[7]
  sensor-assay potency score (higher = more potent): -0.659

## TGATGGAAGGGCAATCTTCGGT
[8]
  sensor-assay potency score (higher = more potent): -1.06

## TTTTAAATAATGAATGTGCTGT
[9]
  sensor-assay potency score (higher = more potent): 0.306

## TAGCAGAATCTCAACAAACGGT
[9]
  sensor-assay potency score (higher = more potent): -0.43

## TTAATGGAGTTGCAGCGACTTA
[8]
  sensor-assay potency score (higher = more potent): -1.8

## TGAAATTGCTCCATGATGGAAG
[8]
  sensor-assay potency score (higher = more potent): -0.169

## AAAACTTGCATAATCCTCGTAC
[9]
  sensor-assay potency score (higher = more potent): 0.387

## TGGAGTTGCAGCGACTTAGGTA
[8]
  sensor-assay potency score (higher = more potent): -0.835

## TAAGATTTCAGTAAACACCAAA
[9]
  sensor-assay potency score (higher = more potent): -0.574

## TGAACAGCTCTGCAGGAGCTGA
[8]
  sensor-assay potency score (higher = more potent): -1.21

## TTCTGTGGAAAATCTTCTCTGC
[9]
  sensor-assay potency score (higher = more potent): 0.43

## TTAGCTTTGCAAGTTATTCTTA
[9]
  sensor-assay potency score (higher = more potent): 0.362

## TTACAGGAGTGGATCTCTCGCA
[8]
  sensor-assay potency score (higher = more potent): 0.0996

## TACATTTCCAGATACCTTCTGA
[9]
  sensor-assay potency score (higher = more potent): -0.0308

## TCGCAATCACAGTCATAGCGAC
[8]
  sensor-assay potency score (higher = more potent): -1.06

## TCATCTTCAACAATTCTCCAGT
[9]
  sensor-assay potency score (higher = more potent): -0.0113

## TATACTGGCCTCCACTAGGCAG
[8]
  sensor-assay potency score (higher = more potent): -0.983

## TAAGTATGAACAACAATACTTT
[9]
  sensor-assay potency score (higher = more potent): -0.402

## TTCATCTTCAACAATTCTCCAG
[9]
  sensor-assay potency score (higher = more potent): -0.255

## TTGAAAATTTTTGTCTTCATAG
[8]
  sensor-assay potency score (higher = more potent): -1.17

## TAACAGCTAATAGCTTCTGTGT
[9]
  sensor-assay potency score (higher = more potent): -1.13

## TATTGATGAAGTCTGACCGATA
[10]
  sensor-assay potency score (higher = more potent): -0.823

## TTGTGTAATTCCATGCTTCTGT
[9]
  sensor-assay potency score (higher = more potent): -0.12

## TAATATATTTGATACCGTCAGC
[9]
  sensor-assay potency score (higher = more potent): -0.712

## TAATGGAGTTGCAGCGACTTAG
[8]
  sensor-assay potency score (higher = more potent): -1.4

## TATTAGTACAAACCATTCCTTC
[10]
  sensor-assay potency score (higher = more potent): -0.885

## TATATTGGTCAACTGATTCAGG
[9]
  sensor-assay potency score (higher = more potent): -0.381

## TCGCATGTGAAATTGCTCCATG
[8]
  sensor-assay potency score (higher = more potent): -0.662

## TTGACCTACAGGATCATGCTCT
[9]
  sensor-assay potency score (higher = more potent): 0.379

## TATTGCTTCAAACATGTAGTGA
[9]
  sensor-assay potency score (higher = more potent): -0.339

## TTTCTCAAAGATCTGAATCTTA
[8]
  sensor-assay potency score (higher = more potent): 0.174

## TTGGGTTCTTACTAACAGCTAA
[9]
  sensor-assay potency score (higher = more potent): -0.417

## TCCACTTTAATGGAGTTGCAGC
[8]
  sensor-assay potency score (higher = more potent): -1.52

## AAGATCTGAATCTTATACTGGC
[8]
  sensor-assay potency score (higher = more potent): 0.642

## TTGACTTAAATTCATGACGGTA
[9]
  sensor-assay potency score (higher = more potent): -0.629

## TTGAATTGCATTACTTACCAAC
[9]
  sensor-assay potency score (higher = more potent): -0.851

## TACAGGAGTGGATCTCTCGCAT
[8]
  sensor-assay potency score (higher = more potent): -0.237

## TTAATCAAGAGAGGAATCGAGA
[9]
  sensor-assay potency score (higher = more potent): -0.818

## AAAGATCTGAATCTTATACTGG
[8]
  sensor-assay potency score (higher = more potent): 0.0834

## TTATGGATAAACATATTGCTTC
[9]
  sensor-assay potency score (higher = more potent): -0.779

## TAGAAGATAAAAACCTTGGTGG
[9]
  sensor-assay potency score (higher = more potent): 0.264

## TACTCGGGCACCTAGAAGCCAC
[11]
  sensor-assay potency score (higher = more potent): -1.13

## TTGAGGAGCATTTCACACCTTA
[12]
  sensor-assay potency score (higher = more potent): 0.0619

## TGCTGGTCTATTACTGACCAAG
[13]
  sensor-assay potency score (higher = more potent): -1.63

## TTCTGTCCAATCGCTGTCTCTT
[13]
  sensor-assay potency score (higher = more potent): -0.623

## AATTTCTTAAGCTTTCTGGGAT
[13]
  sensor-assay potency score (higher = more potent): 0.0586

## TTCGTTGAGATTGCAGTGCAAG
[13]
  sensor-assay potency score (higher = more potent): -1.27

## TTCGGGGCATCTTTCAACGGAC
[13]
  sensor-assay potency score (higher = more potent): -0.791

## TTCCTCGCCTGCAGCATCTTGG
[14]
  sensor-assay potency score (higher = more potent): -0.775

## TTATGTTCGTTGAGATTGCAGT
[13]
  sensor-assay potency score (higher = more potent): -0.485

## TTGAATTATGTAAAACATCTTT
[12]
  sensor-assay potency score (higher = more potent): -0.709

## TTCTCTATGAGGATGTGGTCGT
[14]
  sensor-assay potency score (higher = more potent): 0.0532

## TTTGGGGACATTTTCGCCGTGT
[12]
  sensor-assay potency score (higher = more potent): -0.126

## TACCTTCACAAATTCTGTCCAA
[13]
  sensor-assay potency score (higher = more potent): -0.0172

## TTGCTTGCTGGTCTATTACTGA
[13]
  sensor-assay potency score (higher = more potent): -0.788

## TATCCTGCAACTCCACAGCTTC
[12]
  sensor-assay potency score (higher = more potent): -1.14

## TTTAGTGACTTCCTCTGGGGCC
[14]
  sensor-assay potency score (higher = more potent): -0.087

## ATTTAGTGACTTCCTCTGGGGC
[14]
  sensor-assay potency score (higher = more potent): -0.669

## TCGCTGTCTCTTGACTTTGTGC
[13]
  sensor-assay potency score (higher = more potent): -1.38

## TGTTCTTTCTCTTCCTCGCCTG
[14]
  sensor-assay potency score (higher = more potent): 0.234

## TTGTATAAAAACATTTGTCTTT
[12]
  sensor-assay potency score (higher = more potent): -0.651

## TTATTTTCTAGTCTAATCTAGT
[12]
  sensor-assay potency score (higher = more potent): -0.371

## TTCGTTTAGAACCTTCTCGTGG
[13]
  sensor-assay potency score (higher = more potent): -0.189

## TAGAGTCCGCTGTCTCTTCCAC
[13]
  sensor-assay potency score (higher = more potent): -0.12

## TATGGTAAAGTCATTGATGAGG
[13]
  sensor-assay potency score (higher = more potent): -1.17

## TTTAGAAGTTGCTTCTGTCGGA
[12]
  sensor-assay potency score (higher = more potent): 0.605

## TTGTTTTCTGCATCCTTCTCTT
[14]
  sensor-assay potency score (higher = more potent): -0.0876

## TTGACGGTTCTCTATGAGGATG
[14]
  sensor-assay potency score (higher = more potent): -1.48

## TTGCAGTGCAAGGAGACGCAGT
[13]
  sensor-assay potency score (higher = more potent): -0.883

## TTGCTGGTCTATTACTGACCAA
[13]
  sensor-assay potency score (higher = more potent): -0.982

## TTTCCTGCGTCGACTGCGCGTC
[13]
  sensor-assay potency score (higher = more potent): -0.459

## TAAGGCTTTCTCGTCCACCAGG
[13]
  sensor-assay potency score (higher = more potent): -0.686

## TTTCTTTGAAATATCCAGCTAC
[12]
  sensor-assay potency score (higher = more potent): 0.55

## TATCCGCACGATCACTCTCAGG
[13]
  sensor-assay potency score (higher = more potent): -1.62

## TCGTTTAGAACCTTCTCGTGGA
[13]
  sensor-assay potency score (higher = more potent): 0.661

## AATCGCTGTCTCTTGACTTTGT
[13]
  sensor-assay potency score (higher = more potent): 0.0201

## TTGTGAGTCACTGGGATGCCTC
[13]
  sensor-assay potency score (higher = more potent): -1.08

## TTGAGATTGCAGTGCAAGGAGA
[13]
  sensor-assay potency score (higher = more potent): -0.597

## TAAAATATGACGCTGAATCCAA
[13]
  sensor-assay potency score (higher = more potent): -0.138

## TATCTGAGTCCTCCTCGGCGCT
[14]
  sensor-assay potency score (higher = more potent): -1.49
